For 40 molecules, growth inhibition results are on record in PubChem BioAssay (NCI).

Molecules are shown by their SMILES. About 79,000 compounds went through this panel and 15% of them were active in at least one assay; those are over-represented in the sample as a whole. Unmarked numbers belong to inactive results. Activity calls are given as the source filed them. Cut-off read from the data, not from the text of the source: active = growth inhibition above about 70%; inactive = the rest.

The nature of this test: NCI Yeast Anticancer Drug Screen. Data for the rad50 strain (AID 155).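 Note: 0% = growth of vehicle-only cultures of the same strain.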 The conditions noted are these: S. cerevisiae rad50 strain growth inhibition; at 5.0 µM (retest, dose inferred, filed as 0.5); active compounds read high. In a few lines:
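Compounds were tested on a yeast strain with an engineered DNA damage repair alteration; the reported value is growth inhibition normalised to vehicle treatment.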
As for `CCC1(c2ccc(N3C(=O)c4ccccc4C3=O)cc2)CCC(=O)NC1=O` (stereo not given), the growth inhibition was 1%. Take `CN(C)c1c([N+](=O)[O-])cc(N2C(=O)C=CC2=O)cc1[N+](=O)[O-]`: the growth inhibition was 81% (active). On to `CCOC1(OCC)Oc2c(Cl)c(Cl)c(Cl)c(Cl)c2OC1(OCC)OCC`, for which the growth inhibition is 11%.

For the molecule `CC(=O)NC1=C(Oc2ccccc2)C(=O)c2ccccc2C1=O`, the growth inhibition was 94% (active). For `CC1SC(=S)N(c2ccc(Cl)cc2)C1=O` (stereo not given) the value was 4%; for `CC(NNC(=S)N1CC2CCC(CC2)C1)c1cc2ccccc2cn1` (stereo not given), 97% (active); for `CCCCCCCCCCCCCC(=O)N1CCOCC1`, 0%.

On to `COC(O)C(=O)c1c2c(cc3c1CC1(Cc4cc5c(cc4C1)CCC5)C3)CCC2` (stereo not given), for which the growth inhibition was 69%. Then `CCC(=O)OCC(=O)c1ccc(-c2ccccc2)cc1`, with -9%; and `CN(Cc1cnc2nc(N)nc(N)c2n1)c1ccc(C(=O)NC(CCC(=O)O)C(=O)O)cc1` (stereo not given), with 2%.

On to `COc1ccc(C(=O)Nc2ccc(O)c(=O)cc2)cc1`, for which the growth inhibition was 2%. For `c1cc[c]([Sn]([NH]c2ncnc3[nH]cnc23)([NH]c2ncnc3[nH]cnc23)[c]2ccccc2)cc1` the value was -10%; for `CCCCCCCCCCCC1C(C#N)C(=O)NC(=O)C1C#N` (stereo not given), 92% (active).

In the case of `c1ccc(CSc2nnc3c4ccccc4c4ccccc4c3n2)cc1`, the growth inhibition is -4%. For `Cc1ccc(-n2cc(-c3ccc(Cl)cc3)c3c(N)ncnc32)cc1` the value was 37%; for `C[C@]12CCC3[C@@H](CC[C@@H]4c5nonc5CC[C@]34C)C1CCC(=O)N2` (stereo not given in full), 10%; for `CCN(CC)Cc1cc(N=Nc2c(O)ccc3c(N=Nc4ccc(O)c(CN(CC)CC)c4)c(O)ccc23)ccc1O`, 62%. Turning to `CC(C)(C)c1ccc(OC(=O)Nc2ccc(Cl)cc2[N+](=O)[O-])c(Br)c1`, the growth inhibition was -31%. For `CCC(CCCN(CC)CCc1ccccc1)OC(=O)c1cc(OC)c(OC)c(OC)c1` (stereo not given), the growth inhibition was 5%.

Regarding `CCN1/C(=C\c2cc[n+](CC)c3ccccc23)C=Cc2ccccc21`, the growth inhibition is -3%. For `CC1=C(C(=O)Nc2ccccc2C)C(c2ccc(Cl)c(Cl)c2)C(C(=O)Nc2ccccc2C)=C(C)N1` the value was 5%; for `Clc1ccc2nc3c(c(N4CCOCC4)c2c1)CCCC3`, 94% (active). Then `N#Cc1cc2cccn2c2c1cnn2-c1ccccc1`, with -6%. Then `COc1cccc(C2c3cc4c(cc3OC(Nc3ccccc3)C2C)OCO4)c1O` (stereo not given), with -8%. For `Nc1nc(-c2ccccc2)c(-c2ccccc2)c(-c2nc(N)nc(-c3ccccc3)c2-c2ccccc2)n1`, the growth inhibition was 7%. As for `CCOC(C)c1ccccc1` (stereo not given), the growth inhibition is 39%. For `O=C1OC(CCCl)(c2ccccc2)CC1CN1CCOCC1` (stereo not given) the value was 10%; for `OC(Cc1ccccc1)(c1ccccc1)C(O)(Cc1ccccc1)c1ccccc1` (stereo not given), 30%; for `COc1ccc(N=N/N=c2\sc3cc(OC)ccc3n2C)cc1`, 7%.

For `CCCCCC(CO)C(O)(C(F)(F)F)C(F)(F)F` (stereo not given), the growth inhibition is -23%. On to `CC1=C(C(=O)Nc2ccccc2)C(c2ccccc2F)C(C(=O)Nc2ccccc2)=C(C)N1`, for which the growth inhibition was -3%. As for `CCOCCC(=O)NNc1ccccc1`, the growth inhibition was 7%. For `CCOC(=O)C(Br)C(Br)c1cccc([N+](=O)[O-])c1` (stereo not given) the value was 97% (active). As to `Cc1ccc(-c2c(C#N)c(-c3ccccc3)n(NS(=O)(=O)c3ccc(C)cc3)c(=O)c2C#N)cc1`, the growth inhibition was 26%.

As to `CNC(=O)N1N[C@H](c2ccccc2)[C@@H]1c1ccccc1`, the growth inhibition is 25%. For `CCCCCCCCCN(CCCCCCCCC)CC(O)c1cc2c(c3ccccc13)CCCC2` (stereo not given) the value was 9%. Then `O=C(O)C(c1ccc(Cl)cc1)c1ccc(Cl)cc1`, with 10%; and `O=C1c2ccc3ccccc3c2CN2C(=O)CCC12` (stereo not given), with 4%. For `CCCCCCCCCCCCCCCCNc1ccn(C2CC(OP(=O)(O)OCC3OC(n4cc(CC)c(=O)[nH]c4=O)CC3O)C(CO)O2)c(=O)n1` (stereo not given), the growth inhibition is 73% (active). Take `Cc1cc(Cl)c(O)c(-c2cc(-c3cccc([N+](=O)[O-])c3)c3c(N)[nH]c(=S)nc3n2)c1`: the growth inhibition is -6%.
